Cruzain noTriton: inhibitors of Trypanosoma cruzi cruzain without detergent; Potency, µM, hits mostly inhibitors; purified cruzain, Z-FR-AMC fluorescence, no detergent; 2.3% of 200,000 active; further: nearly all actives have a fitted effect of over 40% in size
Target sequence (P25779 123-467 limits assumed): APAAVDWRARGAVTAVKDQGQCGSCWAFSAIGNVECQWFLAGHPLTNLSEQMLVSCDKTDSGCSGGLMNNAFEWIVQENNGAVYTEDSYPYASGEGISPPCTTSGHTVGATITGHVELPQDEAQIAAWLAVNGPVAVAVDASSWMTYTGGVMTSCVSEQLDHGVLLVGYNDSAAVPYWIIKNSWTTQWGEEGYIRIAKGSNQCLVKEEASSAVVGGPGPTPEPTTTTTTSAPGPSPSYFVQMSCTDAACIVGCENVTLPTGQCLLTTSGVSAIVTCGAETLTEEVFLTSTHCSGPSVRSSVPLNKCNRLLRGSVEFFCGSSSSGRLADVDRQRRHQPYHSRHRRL
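Purified cruzain at 1.5 nM, pre-incubated 15 min with compound at room temperature in 100 mM sodium acetate pH 5.5, 5 mM DTT, 0.00005% Triton X-100. Reaction started with 2 uM Z-FR-AMC; AMC fluorescence increase over 60 s gives rate.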
Cruzain inh Det: blocks cruzain activity in presence of Triton detergent | P25779 | purified cruzain, Z-FR-AMC fluorescence, 0.01% Triton | Potency, µM, hits mostly inhibitors | 0.43% of 200,000 active | AID 1478; further: nearly all actives have a fitted effect of over 40% in size
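Purified cruzain (1.5 nM final) was preincubated with compounds for 15 min at room temperature in 100 mM sodium acetate pH 5.5, 5 mM DTT, 0.01% Triton X-100. Reaction started with 2 uM Z-FR-AMC; AMC fluorescence change over 60 s gave activity.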
Of the large screens only hits and unclear results are named; the others gave an inactive call. Shown are actives, neighbours in structure and some others; about 2.4% of the full set was active somewhere. The call rests on the fitted dose curve; in most records, active means well fitted curve in the direction sought with a large enough effect; inconclusive means small, poorly fitted or top-dose-only effect, or another doubt; inactive means no such curve, though single readings can be large; an effect the other way counts as inactive or inconclusive.

CCn1c2ccccc2c2nnc(SCC(=O)c3ccccc3)nc21	Cruzain noTriton inconclusive
CN(C)CCNC(=O)c1cc2c(s1)-c1ccccc1OC2	Cruzain noTriton 10µM, Cruzain inh Det inconclusive
Fc1ccc(NC(=S)N/N=C/c2ccc(F)c(F)c2)c(F)c1	Cruzain noTriton inconclusive
COC(=O)c1ccc(Oc2coc3cc(OCc4ccc([N+](=O)[O-])cc4)ccc3c2=O)cc1	Cruzain noTriton 10µM
Cc1ccc(Nc2nc(C)cc(C)n2)c(C(=O)O)c1	none
COc1cc(/C=C\C(=O)N2CCC=CC2=O)cc(OC)c1OC	none
CCCN1CCN(CC2=C(C(=O)OCC)C(c3cccc(OC)c3OC)NC(=O)N2)CC1 (configuration not stated)	none
Cc1cccc(NS(=O)(=O)c2ccc3[nH]c4c(c3c2)CCCCCC4)c1	none
Cc1cccc(C(=O)NCc2nc3ccccc3n2Cc2ccccc2Cl)c1	none
CCCc1cc(=O)oc2c(CN3CCCC3)c(O)c(Cl)cc12	Cruzain noTriton inconclusive, Cruzain inh Det 31.6µM
CCS(=O)(=O)N1Cc2ccccc2CC1C(=O)Nc1nc2c(C)cccc2s1 (configuration not stated)	Cruzain noTriton 25.1µM
Cc1ccc(-n2ncc3c(=O)[nH]c(SCC(=O)N4CCOCC4)nc32)cc1	none
C/C(=N\NC(=S)NCCc1ccccc1)c1ccc(C)cc1	none
N#CC1=C(N)Oc2n[nH]c(-c3cccs3)c2C1c1ccoc1 (configuration not stated)	none
CCc1cccc(C)c1NC(=O)c1cc(S(=O)(=O)N2CCN(c3ccccc3)CC2)ccc1F	none
CCOC(=O)c1ccc(NC(=O)Cc2noc3ccc(C)cc23)cc1	none
Cc1ccc(NC(=O)NC(=O)COc2ccc(Cl)cc2Cl)c(C)c1	Cruzain noTriton 13µM
COCCN1Cc2cccc(C(=O)Nc3ccc(C(=O)OC)cc3)c2C1=O	none
Cc1cccc(N=C2NN=C(c3c(C)[nH]c4ccccc34)CS2)c1	Cruzain noTriton inconclusive
CCOC(=O)C1=C(CSc2nc(-c3ccccc3)ccc2C#N)OC(N)=C(C#N)C1c1ccccc1 (configuration not stated)	Cruzain noTriton 25.1µM
Cc1cccc2c1N(C(=O)CN1C(=O)c3ccccc3C1=O)C(C)(C)c1ssc(=S)c1-2	Cruzain noTriton 13µM
Cc1cc(C)c(NC(=O)C2CCN(C(=O)N3CC(C)Oc4ccc(Cl)cc43)CC2)c(C)c1 (configuration not stated)	Cruzain noTriton inconclusive
O=C(COC(=O)c1cccc(N2C(=O)c3ccccc3C2=O)c1)Nc1ccccc1	none
N#Cc1nc(-c2ccco2)oc1N1CCOCC1	none
CC(C)(C)c1ccc(C(=O)Nc2nonc2-c2nc3ccccc3[nH]2)cc1	Cruzain noTriton 3.16µM
Cn1c(=O)n(C)c2cc(NS(=O)(=O)c3ccc(C(C)(C)C)cc3)c(NCc3ccccc3)cc21	none
Cc1ccc(CN2CCSc3ccc(C(=O)NCC(C)c4ccccc4)cc32)cc1 (configuration not stated)	none
COc1ccc(-c2cc(=O)oc3cc(OC(=O)C4CCCCC4)c(Cl)cc23)cc1	Cruzain noTriton 6.31µM
Cc1ccccc1NC(=O)CSc1nc(N2CCCCC2)nc(N2CCCCC2)n1	none
CCOc1ccc(CCNC(=O)Cn2nc(CC)n3c(cc4ccccc43)c2=O)cc1	none
O=S(=O)(Cc1ccccc1)N1CCn2c(nc3ccccc32)C1	none
COc1ccc(C2=Nc3ccc(OC(F)(F)F)cc3NC(c3cccnc3)=N2)cc1	none
C1CCN(c2nc(N3CCCCC3)nc(N3CCNCC3)n2)CC1	none
CC(=O)OCc1cnc(C)c2oc(=O)c(C(=O)Nc3ccc(C)cc3Cl)cc12	none
O=C(Nc1ccccc1)C1CCN(S(=O)(=O)c2ccc3[nH]c4c(c3c2)CCCCC4)CC1	Cruzain noTriton 16µM
CC(=O)c1ccc(NC(=O)C2CCCN(S(=O)(=O)c3ccc4c(c3)CCCN4C(C)=O)C2)cc1 (configuration not stated)	none
COc1ccc(NC(=O)C2=C(C)Nc3c(C(=O)Nc4ccc(C)cc4)cnn3C2c2cc(OC)ccc2OC)cc1 (configuration not stated)	none
Cc1nnc(SCC(=O)N2CC(=O)Nc3ccccc32)n1C	none
Cc1cccc(NC(=O)CSc2nc3ccc(NC(=O)CSc4nnnn4-c4ccccc4)cc3s2)c1C	Cruzain noTriton inconclusive
CC(=O)c1cccc(NC(=O)c2nc(-c3ccc(C)cc3)n3c2CCCCC3)c1	none
Cc1nc(NC(=O)c2ccccc2)sc1-c1csc(NCc2ccccc2)n1	Cruzain noTriton inconclusive
Cc1ccc(NS(=O)(=O)c2ccc3c(c2)CCCN3C(=O)C2CCC2)cc1Cl	none
COc1ccccc1N1CCN(S(=O)(=O)CCNC(=O)COc2ccccc2F)CC1	Cruzain noTriton inconclusive
COc1ccc(CNC(=O)c2cc(-c3ccc(OC)c(OC)c3)nc3n[nH]c(-c4ccc(C)cc4)c23)cc1	Cruzain noTriton inconclusive
O=C1OC(c2ccccc2)=N/C1=C\N1CCCCC1	none
Nc1nc(Cl)nc2c1ncn2[C@@H]1O[C@H](CO)[C@H](O)[C@H]1O	none
C#CCCCCCCCCCCCC(O)CC(O)CO (configuration not stated)	Cruzain noTriton inconclusive
CCCC1(c2ccccc2)NC(=O)N(CC(=O)Nc2sc(-c3ccccc3)cc2C(=O)OCC)C1=O (configuration not stated)	Cruzain noTriton 7.94µM
O=C(NNc1nc(-c2ccccc2)c2cc(Br)ccc2n1)c1ccc(S(=O)(=O)N2CCCCC2)cc1	Cruzain noTriton 25.1µM
COc1ccc(OC)c(NC(=O)Cc2c(C)n(C(=O)c3ccc(Cl)cc3)c3ccc(OC)cc23)c1	none
CC(C)c1ccc(NC(=O)CSC2=Nc3ccccc3C3=NC(CC(=O)NCc4cccs4)C(=O)N23)cc1 (configuration not stated)	Cruzain noTriton inconclusive
Cc1c(C(=O)NC(Cc2ccccc2)c2nc3ccccc3[nH]2)cccc1[N+](=O)[O-] (configuration not stated)	Cruzain inh Det inconclusive
CCOC(=O)c1ccc(NC(=O)N2CCOc3ccccc32)cc1	Cruzain noTriton 10µM
O=C(COc1ccc2c(C(F)(F)F)cc(=O)oc2c1)NCc1cccs1	none
Cc1c(Cl)cccc1NC(=O)Cn1nnc2sc3c(c2c1=O)CCCC3	Cruzain noTriton inconclusive
Cc1ccc(S(=O)(=O)CC#CCOC(=O)c2ccc([N+](=O)[O-])cc2)cc1	Cruzain noTriton 13µM, Cruzain inh Det 14µM
O=C(Nc1cccc(C(=O)N2CCN(c3ccccc3)CC2)c1)c1nsc2ccccc12	Cruzain noTriton inconclusive
O=C(O)c1c(Cl)c(Cl)c(Cl)c(Cl)c1-c1c2cc(I)c(=O)c(I)c-2oc2c(I)c(O)c(I)cc12	Cruzain inh Det 13µM
CCc1cccc(N2C(=O)CS(=O)(=O)C23C(=O)N(Cc2ccccc2)c2ccc(C)cc23)c1 (configuration not stated)	Cruzain noTriton 1.6µM
COc1cc(NC(=O)c2cccs2)c(C(=O)OCC(=O)c2cc(C)n(-c3ccc(F)cc3)c2C)cc1OC	Cruzain noTriton 3.98µM
Cc1cc2oc(=O)cc(-c3ccccc3)c2c(C)c1-c1ccc(F)c(Cl)c1	Cruzain noTriton 5.62µM
COc1ccc(S(=O)(=O)Nc2cccc(-c3ccc(N4CCCCCC4)nn3)c2)cc1F	none
O=C(Nc1ccc(S(=O)(=O)N(Cc2ccccc2)c2ccccc2)cc1)c1ccc(F)cc1	none
Cc1cccc(/C=C2\CS/C(=C\c3cccc(C)c3)C2=O)c1	Cruzain noTriton 25.1µM
COc1cccc(C(=O)N2c3cc(C)ccc3C(C)(c3ccccc3)CC2(C)C)c1 (configuration not stated)	Cruzain noTriton inconclusive
O=C(CC1Sc2ccccc2NC1=O)OCC(=O)N1CCc2ccccc21 (configuration not stated)	Cruzain noTriton inconclusive
CC(NC(=O)COC(=O)c1cc(NS(=O)(=O)c2ccc(Cl)c([N+](=O)[O-])c2)ccc1O)C1CC2CCC1C2 (configuration not stated)	Cruzain noTriton 6.31µM
COc1cc(OC)c(NC(=O)c2cn(C3CCCC3)c(=O)c3c2c2ccccc2n3C)cc1Cl	none
CCOc1ccc(N2C(=O)CC(Sc3nc(-c4cccs4)cc(C(F)(F)F)c3C#N)C2=O)cc1 (configuration not stated)	Cruzain noTriton 12.6µM
Cc1cc(=O)oc2cc(OCc3ccc(C(=O)N4CCN(c5ccccc5)CC4)cc3)ccc12	none
COc1cc(C(=O)ON=C2C=C(C)C(=O)C(C)=C2)cc(OC)c1OC	Cruzain noTriton inconclusive, Cruzain inh Det 3.5µM

Screening results as filed in PubChem.
